BAP1 block: human BAP1 deubiquitinase inhibition | AID 436 | actives 0.48% (n = 72,000) | calls only at 20 µM | recombinant BAP1, Ub-AMC hydrolysis fluorescence kinetic; hits give low values;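 active = activity remaining at or below 50% of control, provided the compound also passes the data quality filters; inactive = the rest, including low values that fail the filters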;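 note: 100% = DMSO wells rate and 0% = substrate alone blank rate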
Candida biofilm: kills Candida albicans biofilms; C. albicans biofilm + clotrimazole, Alamar Blue; inhibition, % at 6 µM; actives 0.14% (n = 85,000);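 active = inhibition above 20%; inactive = inhibition below 20%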;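 note: preformed 24 hr biofilms exposed to compound for 48 hr; 0% = biofilm without compound and 100% = blank killed by clotrimazole plus chlorhexidine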
LYP act: increases human PTPN22 phosphatase activity. Q9Y2R2. recombinant LYP, DiFMUP fluorescence; 0 = plate median, 100 = signal doubled. AID 697. actives 0.11% (n = 96,000). activation, % at 2 µM;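 active = activation at 2 µM above a set limit, the mean plus 5 SD, cut at about 37% in these data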
sEH inh: blocks human soluble epoxide hydrolase activity; actives 0.34% (n = 91,000); inhibition, % at 2 µM; recombinant human sEH enzymatic activity assay; P34913; AID 707; in the data active = inhibition above about 80%
Target sequence (P34913 whole entry, looked up): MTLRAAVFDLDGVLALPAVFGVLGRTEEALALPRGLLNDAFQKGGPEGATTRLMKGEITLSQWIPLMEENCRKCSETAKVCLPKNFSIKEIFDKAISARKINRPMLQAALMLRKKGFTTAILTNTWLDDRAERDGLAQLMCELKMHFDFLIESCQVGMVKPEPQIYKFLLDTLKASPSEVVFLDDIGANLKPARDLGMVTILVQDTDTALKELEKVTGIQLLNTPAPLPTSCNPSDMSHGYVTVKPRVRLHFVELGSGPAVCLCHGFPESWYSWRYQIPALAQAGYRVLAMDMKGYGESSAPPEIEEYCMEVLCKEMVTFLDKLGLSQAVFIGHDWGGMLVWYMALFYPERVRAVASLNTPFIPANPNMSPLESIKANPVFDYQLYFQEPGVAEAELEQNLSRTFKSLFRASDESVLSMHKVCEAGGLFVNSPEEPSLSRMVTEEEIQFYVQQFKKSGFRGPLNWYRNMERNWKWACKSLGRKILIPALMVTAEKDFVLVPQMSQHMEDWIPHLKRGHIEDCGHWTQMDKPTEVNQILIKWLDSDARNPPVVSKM
sEH activator: activators of human soluble epoxide hydrolase | P34913 | purified human sEH enzymatic activity, activator screen | activation, % at 2 µM | actives 0.04% (n = 91,000) | AID 717; in the data active = activation above about 37%
LYP inh 2: inhibitors of human LYP (PTPN22) phosphatase; recombinant LYP catalytic domain, DiFMUP fluorescence; actives 0.21% (n = 96,000); inhibition, % at 2 µM;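 active = inhibition at 2 µM at or above a set limit, the screen mean plus 3 SD, cut at about 24% in these data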;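 note: 0% = DMSO with enzyme and 100% = enzyme fully blocked by orthovanadate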
BAP1 inh conf: confirmation of human BAP1 enzyme inhibitors | shares compounds with BAP1 block | purified BAP1, Ub-ethyl ester hydrolysis, HPLC; hits give low values | % of control activity, % at 20 µM | actives 8% (n = 310);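 active = percent of control activity at or below 60%; inconclusive = HPLC trace unusable from injection failure or solvent front hiding peaks; inactive = the rest, plus ubiquitin peak ratio over a set limit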
An asterisk follows results filed as active; i = inactive; ? = inconclusive; / = no result shown; + = active, no number. Only some compounds are listed: those with a hit (about 0.79% of all), similar ones and a draw of the others.

SMILES | BAP1 block | Candida biofilm | LYP act | sEH inh | sEH activator | LYP inh 2 | BAP1 inh conf
CC1=CC(C)(C)Nc2cc(C)c(C)cc21 | + | 3.1 | -7.2 | / | / | 4.8 | 49.0*
CC1(C)Cc2ccccc2-c2nnc(-c3cccs3)n21 | i | / | / | / | / | / | /
COC(=O)c1cc2nc(-c3ccc(OC)c(OC)c3)cc(C(F)(F)F)n2n1 | + | 5.6 | -2.5 | -6.2 | 6.6 | -0.8 | 128.9
O=C(O)CCc1ccc(-c2ccccc2)n1CC(=O)O | i | 11.1 | -14.0 | 8.2 | -4.7 | 9.3 | /
Cc1nnc(NC(=O)c2ccc(S(=O)(=O)N3CCCCCC3)cc2)o1 | i | / | -7.7 | 15.1 | -13.9 | 5.8 | /
c1ccc(-c2cc(-c3nn4c(-c5ccco5)nnc4s3)c3ccccc3n2)cc1 | + | 5.9 | -17.2 | -0.5 | 1.9 | 16.0 | 109.1
CCOc1ccc(C(=O)O)cc1[N+](=O)[O-] | i | / | / | / | / | / | /
Cc1ccc2c(c1)nnn2C1CCN(C(=O)NC23CC4CC(CC(C4)C2)C3)CC1 | i | 5.1 | 9.6 | 84.8* | -84.9 | -7.4 | /
Cn1ncc(N)c1C(=O)N1CCOCC1 | i | / | / | / | / | / | /
COc1cccc(CN(Cc2ccco2)C(c2ccc(F)cc2)c2nnnn2C(C)(C)C)c1 (stereo not drawn) | + | 9.1 | -0.1 | -19.1 | 16.3 | -2.3 | 71.0
Cc1cccc2cc(CN(Cc3cccs3)C3(c4nnnn4C4CCCC4)CCCC3)c(=O)[nH]c12 | + | 8.3 | -6.8 | -9.5 | 7.9 | 4.7 | 74.2
Nc1nc(-c2cccnc2)nn1C(=O)CCc1ccccc1 | i | 2.4 | -7.3 | 8.2 | -5.8 | 7.9 | /
C=CCn1c(COc2cccc(C)c2)nnc1SCC(=O)NC(=O)NCc1ccco1 | + | 11.8 | -4.0 | 1.4 | -0.9 | 2.3 | 137.1
Cc1cc(C)c2[nH]c(=O)c(CN(Cc3ccc4c(c3)OCO4)Cc3nnnn3C3CCCC3)cc2c1 | + | 3.0 | -15.4 | 15.6 | -14.9 | 15.1 | 112.1
CCOC(=O)c1c(NC(=O)c2ccco2)sc(C(=O)Nc2cc(C(F)(F)F)ccc2Cl)c1C | i | / | / | / | / | / | /
COC(=O)c1c(C)oc2cc(Br)c(O)cc12 | i | / | / | / | / | / | /
CSCCC(/C(O)=C(\C#N)c1nc2ccccc2[nH]1)N1C(=O)c2ccccc2C1=O (stereo not drawn) | + | -1.6 | 0.5 | -3.2 | 4.5 | -3.6 | 113.9
CCOC(=O)c1c(C)n(-c2ccc(C)cc2)c2c(C(C(C)=O)C(=O)O)c(Br)c(O)c(O)c12 (stereo not drawn) | / | / | -5.4 | -4.7 | 7.0 | 2.6 | /
COc1ccc(CCNC(=O)CCn2c(=O)oc3ccccc32)cc1 | i | 21.2* | / | / | / | / | /
COCCn1nnnc1C(C(C)C)N(Cc1cccnc1)Cc1cc2cc(OC)ccc2[nH]c1=O (stereo not drawn) | + | 0.0 | 8.1 | -4.3 | 5.4 | -8.1 | 114.4
Brc1ccc2nc(CSc3ncn[nH]3)cn2c1 | i | 10.9 | -83.5 | -5.1 | 5.2 | 83.4* | /
CCOc1cccc2sc(NC(=O)c3ccc(Br)s3)nc12 | + | 1.9 | 8.9 | / | / | -12.1 | 81.0
Nc1nn(S(=O)(=O)c2cccc3nsnc23)cc1-c1ccc(Br)cc1 | + | 5.8 | 9.2 | -18.8 | 19.4 | -11.2 | ?
CCOc1ccc(OCC)c(NC(=O)c2[nH]c(C)c(C(C)=O)c2C)c1 | + | 5.7 | -6.0 | -0.9 | 0.5 | 4.4 | 120.5
Cc1ccc(OCc2ccc(C(=O)Nc3nccs3)o2)cc1C | / | 5.5 | 13.9 | 4.0 | -0.6 | -11.5 | /
SMILES | BAP1 block | Candida biofilm | LYP act | sEH inh | sEH activator | LYP inh 2 | BAP1 inh conf
Nc1nc(-c2cccnc2)nn1C(=O)COc1ccccc1 | + | 3.1 | 11.1 | 5.7 | -6.3 | -14.5 | 95.6
COc1ccccc1CCNC(=O)CCn1c(=O)oc2ccccc21 | / | 7.8 | -11.3 | / | / | 8.6 | /
Cc1cc(NC(=O)c2ccc(COc3ccc(Cl)c(C)c3)o2)no1 | + | 7.6 | -0.2 | 9.6 | -8.4 | -2.6 | 163.4
O=C(OCC(=O)N1CCN(c2ccccc2)CC1)c1cccc(Cl)c1 | / | 7.6 | 0.7 | -4.8 | 7.4 | 0.9 | /
CCN(CC)C(C)C(=O)N1c2ccccc2Sc2ccccc21 (stereo not drawn) | i | / | / | / | / | / | /
CCOC(=O)C(C(C)=O)c1c(Br)c(O)c(O)c2c(C(=O)c3ccc(C)cc3)coc12 (stereo not drawn) | + | -1.4 | -9.8 | 6.0 | -4.5 | 8.3 | 68.4
C=CCn1c(SCC(=O)Nc2nc(C)cs2)nnc1C(CO)NC(=O)c1ccccc1 (stereo not drawn) | i | -0.5 | -3.8 | 6.2 | -1.4 | 3.3 | /
CC(c1ccccc1)N1CCn2c(nc3cc(NC(=O)c4cccs4)ccc32)C1 (stereo not drawn) | / | 7.7 | 8.8 | 10.1 | -10.3 | -5.2 | /
COc1ccc(S(=O)(=O)N2C3CCC2CC(NC(=O)NC2CCCCC2)C3)cc1 (stereo not drawn) | / | 1.9 | 2.6 | 97.6* | -97.6 | -0.6 | /
CC1=CC(C)(C)Nc2ccc(C)cc21 | / | 7.9 | 3.2 | -4.9 | 3.5 | -6.8 | /
S=c1[nH]ncn1/N=C/c1ccccc1 | i | -1.8 | 11.3 | 9.0 | -10.2 | -12.0 | /
Cc1nn(C(=O)C2CCCN2S(=O)(=O)c2ccc(Cl)cc2)c(C)c1Sc1ccc(Cl)cc1 (stereo not drawn) | i | / | / | / | / | / | /
O=C(O)CCc1ccc(-c2ccccc2)n1-c1cccc(O)c1 | + | 4.9 | -17.1 | -11.7 | 10.6 | 14.2 | 142.8
CC(C)CCNc1cc(=O)n(C)c(=O)n1C | i | 5.9 | / | / | / | / | /
C=CCn1c(COc2ccc(F)cc2)nnc1SCC(=O)NC(=O)NCc1ccco1 | i | 3.7 | / | / | / | / | /
COCCNC(=O)c1ccc2c(c1)NC(=O)CS2 | i | 12.8 | -3.8 | 1.7 | -4.8 | 1.8 | /
Cc1noc(/C=C/N(C)C)c1S(=O)(=O)N1CCCC(C(=O)NCCC2=CCCCC2)C1 (stereo not drawn) | i | 15.1 | -1.1 | 87.7* | -87.8 | -0.6 | /
Cc1nc(NC(=O)CC(C)C)sc1-c1csc(Nc2ccc(Cl)cc2)n1 | / | / | -49.0 | 21.9 | -17.2 | 50.6* | /
CCOC(=O)c1ccc(NC(=O)CCc2ccc(CC)o2)cc1 | + | 4.0 | 8.1 | 3.8 | -5.1 | -9.2 | 95.6
CCOC(=O)C1=C(O)/C(=C\c2ccc(CNC(=O)C(=O)Nc3ccc(C)c(C)c3)o2)N=C1C | / | 69.3* | -5.0 | -25.3 | 22.0 | 3.9 | /
COc1ccc(C2(CNC(=O)c3ccc(Br)o3)CCCC2)cc1OC | i | / | / | / | / | / | /
O=c1oc2ccccc2cc1-c1csc(-c2cc3ccccc3oc2=O)n1 | i | / | / | / | / | / | /
O=C1c2ccc(Oc3cccc([N+](=O)[O-])c3)cc2C(=O)N1c1ccc(Br)cc1 | i | / | / | / | / | / | /
COc1ccc(/C=N/n2c(=S)n(C)c3ccccc32)cc1OC | / | 50.3* | 7.0 | 9.8 | -8.0 | -4.5 | /

From PubChem
